Results filed as inconclusive are left out. A call without a number means that no potency is given here. Active and inactive are the calls of the source. Unless noted, calls follow the shape of the full dose curve.
Assays:
[1] = Primary qHTS for inhibitors of SARS-S pseudo-typed particle cell entry (AID 1479145); conditions: outcome: dose series up to 57.1 µM unless noted; also: nearly all actives have a fitted effect of over 45% in size; also: potency is read from the fitted curve at half-maximal effect
[2] = Primary qHTS for Huh7 cytotoxicity: counterscreen for inhibitors of MERS-S pseudotyped particle cell entry (AID 1479147); conditions: outcome: dose series up to 57.1 µM unless noted
[3] = Primary qHTS for Vero E6 cytotoxicity: counterscreen for inhibitors of SARS-S pseudo-typed particle cell entry (AID 1479150); conditions: outcome: dose series up to 57.1 µM unless noted
[4] = Cytotoxicity counterscreen for inhibitors of SARS-CoV-2 cell entry (AID 1645845); conditions: outcome: dose series up to 57.1 µM unless noted; also: nearly all actives have a fitted effect of over 50% in size; also: potency is read from the fitted curve at half-maximal effect
In short: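 ATP-content luminescence (ATPLite 1step, 15 min RT) read after 48 h compound exposure of Expi293F cells stably expressing human ACE2; normalized to cells-only wells and media-only wells.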

[5] = qHTS Assay for Identification of Small Molecule Agonists for Hypoxia Response Element Signaling Pathway (AID 914; active = well fitted activation curve with a large enough effect in the signal ratio, with a control signal flat, not every such curve was filed as active; the % refers to the signal ratio; also: potency is read from the fitted curve at half-maximal effect); conditions: ME-180 (cervical carcinoma) HRE-bla reporter, beta-lactamase ratio, CoCl2, 17 h; activation: stronger effect = higher value
In short: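 HRE-bla ME-180 cells with beta-lactamase reporter under hypoxia response element, compounds with EC50 CoCl2 for 17 hours at 37 C. CCF4 substrate, 460nm/530nm emission ratio gave %Activity; AC50 from titration series.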

[6] = qHTS Assay for Identifying Gametocytocidal Compounds (AID 743244; active = well fitted curve in the direction sought with a large enough effect; an effect the other way counts as inactive or inconclusive; also: potency is read from the fitted curve at half-maximal effect); conditions: P. falciparum 3D7 stage III-V gametocytes, alamarBlue, 72 h
In short: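 Stage III-V P. falciparum 3D7 gametocytes, 20,000 per well, were exposed to compounds for 72 h at 37C, 5% CO2. AlamarBlue was then added for 24 h and viability was read as fluorescence at Ex 525/Em 598 nm.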

[7] = Primary qHTS for inhibitors of MERS-S pseudo-typed particle cell entry (AID 1479149); conditions: outcome: dose series up to 57.1 µM unless noted; also: nearly all actives have a fitted effect of over 60% in size; also: potency is read from the fitted curve at half-maximal effect
[8] = Confirmatory qHTS for VERO E6 Cytotoxicity Assay: Counterscreen for SARS-CoV-2 CPE Assay (AID 1508605); also: nearly all actives have a fitted effect of over 60% in size
[9] = Confirmatory qHTS for activators (rescue) of SARS-CoV-2 Cytopathic Effect (CPE) (AID 1508606); also: potency is read from the fitted curve at half-maximal effect; nearly all actives have a fitted effect of over 70% in size
[10] = Primary qHTS to identify inhibitors of SARS-CoV-2 cell entry (AID 1645846); conditions: SARS-CoV-2 pseudovirus cell entry assay, luminescence; activity change, negative = inhibition: at 57.1 µM (top of the series) unless noted; also: nearly all actives have a fitted effect of over 45% in size; also: potency is read from the fitted curve at half-maximal effect
In short: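 Entry measured by luciferase signal 48 h after adding SARS-CoV-2-S pseudotyped MLV particles to HEK293-ACE2 cells preincubated 1 h with compounds. Normalisation: bald particles and spike particles.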

[11] = VSVG counterscreen qHTS to identify inhibitors of SARS-CoV-2 cell entry (AID 1645847); also: potency is read from the fitted curve at half-maximal effect; nearly all actives have a fitted effect of over 65% in size
In short: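 Luminescence read after 48 h infection at 37 C with VSV-G-pseudotyped MLV particles, following 1 h compound exposure of Expi293F cells stably expressing human ACE2; scaled between bald particle and VSV-G particle wells.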

[12] = Confirmatory qHTS to identify inhibitors of SARS-CoV-2 cell entry (AID 1645844); also: potency is read from the fitted curve at half-maximal effect; nearly all actives have a fitted effect of over 45% in size
In short: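 Luminescence entry read-out after 48 h: spike-pseudotyped MLV particles (Wuhan-Hu-1, 19-aa C-terminal truncation) added to compound-pretreated (1 h) HEK293-ACE2 cells; Data were normalised to bald PP and spike PP wells.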

[13] = target: Cytochrome P450 3A4 (Homo sapiens) (UniProt P08684); test: qHTS Assay for Inhibitors and Substrates of Cytochrome P450 3A4 (AID 884; active = well fitted curve in the direction sought with a large enough effect; an effect the other way counts as inactive or inconclusive; also: nearly all actives have a fitted effect of over 50% in size)
In short: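 Luminescent readout of luciferin produced by CYP3A4 (20 nM) dealkylation of Luciferin-PPXE, 25 uM (its KM). NADPH-driven reaction ran 60 min at RT after 10 min compound preincubation; data scaled to 57 uM ketoconazole as 100% inhibition.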

[14] = Confirmation and Secondary Assay for Modulators of Hemoglobin Beta Chain Splicing at IVS2 654 locus (AID 910; active = well fitted curve in the direction sought with a large enough effect; an effect the other way counts as inactive or inconclusive;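 also: HeLa cells stably carrying EGFP split by mutant beta-globin IVS2-654 intron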)
In short: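 Readout: per-well total peak green fluorescence (488 nm ex, 500–520 nm em) from objects 5–250 µm, reflecting correct splicing of an EGFP-654 reporter. Compounds were applied for 2 days at 37 °C to overnight-plated HeLa EGFP-654 cells; controls were DMSO and 500 nM IVS2-654 PNA.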

[15] = Confirmation and Secondary Assay for Modulators of Hemoglobin Beta Chain Splicing at IVS2 705 locus (AID 930; active = well fitted curve in the direction sought with a large enough effect; an effect the other way counts as inactive or inconclusive;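 also: HeLa cells stably expressing the EGFP-705 splicing reporter; GFP fluorescence per well restored by corrected splicing of the IVS2-705 intron in EGFP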)
In short: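 HeLa cells stably carrying EGFP interrupted by mutant beta-globin intron 2 (IVS2-705) treated 2 days at 37C with compound; 500 nM antisense PNA as control. Correct splicing read as total peak GFP intensity per well by laser-scanning cytometry.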

[16] = qHTS Assay for Lipid Storage Modulators (AID 1519); conditions: Drosophila S3 cells, BODIPY lipid droplet/cell ratio, laser cytometry, cells loaded with oleic acid
In short: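 Cells seeded at 5,000 per well were treated with compounds over a concentration series and loaded with oleic acid (400 uM, as added). Lipid droplet fluorescence (488 nm excitation, 500-530 nm channel) was read by laser-scanning cytometry and normalized to 20 uM Triacsin C.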

[17] = target: Ubiquitin carboxyl-terminal hydrolase 1 (Homo sapiens) (UniProt O94782); test: Inhibitors of USP1/UAF1: Pilot qHTS (AID 504865; active = well fitted curve in the direction sought with a large enough effect; an effect the other way counts as inactive or inconclusive;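 also: rhodamine fluorescence freed from ubiquitin-rhodamine substrate followed over time; top concentration of the series differs between compounds; nearly all actives have a fitted effect of over 35% in size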)
In short: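 Deubiquitinase activity followed as kinetic rhodamine fluorescence release from 150 nM Ub-Rho. 1 nM USP1/UAF1 with compound, after 15 min room-temperature preincubation, in HEPES pH 7.8 buffer containing TCEP, EDTA, BSA and Tween-20.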

[18] = target: Glutathione peroxidase 1 (Homo sapiens) (UniProt P07203); test: Primary qHTS Assay for Inhibitors of Recombinant Selenoprotein Glutathione Peroxidase 1 (GPX1) (AID 1845191; active = well fitted curve in the direction sought with a large enough effect; an effect the other way counts as inactive or inconclusive; also: nearly all actives have a fitted effect of over 65% in size)
In short: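 NADPH consumption tracked by fluorescence at 340/450 nm between t=0 and t=15 min, room temperature. Final mix: 10 nM GPX1, 100 nM glutathione reductase, 1 mM GSH, 0.5 mM NADPH, 0.5 mM cumene hydroperoxide, 0.01% BSA; 30 min compound–enzyme preincubation.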

[19] = target: Phospholipid hydroperoxide glutathione peroxidase GPX4 (Homo sapiens) (UniProt P36969); test: Primary qHTS Assay for Inhibitors of Recombinant Selenoprotein Glutathione Peroxidase 4 (GPX4) (AID 1845192; active = well fitted curve in the direction sought with a large enough effect; an effect the other way counts as inactive or inconclusive; also: nearly all actives have a fitted effect of over 65% in size)
In short: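 NADPH consumption followed by fluorescence at 340/450 nm, t=0 and after 15 min at room temperature. Reaction started with cumene hydroperoxide (0.5 mM final) after 30 min compound–GPX4 preincubation; final 200 nM GPX4, 100 nM GR, 1 mM GSH, 0.5 mM NADPH.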

[20] = target: Cytochrome P450 2D6 (Homo sapiens) (UniProt P10635); test: Cytochrome P450 family 2 subfamily D member 6 (CYP2D6) small molecule antagonists: luciferase biochemical (cell-free) qHTS assay (AID 1645840; active = well fitted curve in the direction sought with a large enough effect in the repeat runs; an effect the other way counts as inactive or inconclusive; also: nearly all actives have a fitted effect of over 55% in size)
In short: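 P450-Glo CYP2D6 system: proluciferin substrate converted by enzyme to luciferin, read by luminescence proportional to activity. Enzyme-substrate mix with compound 10 min at room temperature, then NADPH regeneration 1 h before detection reagent.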

Sequence of Cytochrome P450 2D6 (Homo sapiens) (P10635 whole entry, looked up): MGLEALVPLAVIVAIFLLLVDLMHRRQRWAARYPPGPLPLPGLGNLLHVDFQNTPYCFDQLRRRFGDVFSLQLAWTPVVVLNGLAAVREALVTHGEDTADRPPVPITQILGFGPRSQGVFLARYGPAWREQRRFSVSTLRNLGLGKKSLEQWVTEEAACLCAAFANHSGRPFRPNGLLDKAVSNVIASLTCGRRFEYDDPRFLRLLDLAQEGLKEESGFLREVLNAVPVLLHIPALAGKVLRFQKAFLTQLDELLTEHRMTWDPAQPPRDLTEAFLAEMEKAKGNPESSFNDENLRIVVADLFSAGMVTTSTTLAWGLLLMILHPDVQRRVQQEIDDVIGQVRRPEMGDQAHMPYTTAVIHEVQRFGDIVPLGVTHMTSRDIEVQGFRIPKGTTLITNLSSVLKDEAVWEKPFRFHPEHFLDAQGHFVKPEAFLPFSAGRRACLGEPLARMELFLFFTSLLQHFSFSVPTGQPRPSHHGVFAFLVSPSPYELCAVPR
Sequence of Glutathione peroxidase 1 (Homo sapiens) (P07203 whole entry, looked up): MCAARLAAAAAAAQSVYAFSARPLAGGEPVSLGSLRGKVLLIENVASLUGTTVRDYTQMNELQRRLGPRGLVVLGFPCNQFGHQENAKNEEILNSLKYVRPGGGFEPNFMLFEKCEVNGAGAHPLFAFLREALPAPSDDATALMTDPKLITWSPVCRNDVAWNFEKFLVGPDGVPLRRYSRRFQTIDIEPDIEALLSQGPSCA
Sequence of Cytochrome P450 3A4 (Homo sapiens) (P08684 whole entry, looked up): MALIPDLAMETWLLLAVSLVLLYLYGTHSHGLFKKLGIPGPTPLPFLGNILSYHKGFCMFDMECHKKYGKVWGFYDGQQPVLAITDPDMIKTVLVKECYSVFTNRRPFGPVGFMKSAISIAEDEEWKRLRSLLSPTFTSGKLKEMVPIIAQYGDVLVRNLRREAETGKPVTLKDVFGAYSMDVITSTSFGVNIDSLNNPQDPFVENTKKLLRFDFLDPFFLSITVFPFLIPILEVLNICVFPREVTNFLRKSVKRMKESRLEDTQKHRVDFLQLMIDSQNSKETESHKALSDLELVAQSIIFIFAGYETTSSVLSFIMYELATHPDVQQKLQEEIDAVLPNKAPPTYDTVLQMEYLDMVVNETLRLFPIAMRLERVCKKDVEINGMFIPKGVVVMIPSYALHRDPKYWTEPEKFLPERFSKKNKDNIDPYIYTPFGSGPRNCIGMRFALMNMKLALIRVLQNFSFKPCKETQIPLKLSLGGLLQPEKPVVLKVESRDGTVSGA
Sequence of Phospholipid hydroperoxide glutathione peroxidase GPX4 (Homo sapiens) (P36969 whole entry, looked up): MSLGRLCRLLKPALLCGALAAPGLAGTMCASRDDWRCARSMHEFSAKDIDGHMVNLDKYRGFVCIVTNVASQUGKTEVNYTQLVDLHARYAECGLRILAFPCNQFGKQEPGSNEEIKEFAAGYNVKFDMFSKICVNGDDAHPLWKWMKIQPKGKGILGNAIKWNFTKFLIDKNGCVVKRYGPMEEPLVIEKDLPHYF
Sequence of Ubiquitin carboxyl-terminal hydrolase 1 (Homo sapiens) (O94782 whole entry, looked up): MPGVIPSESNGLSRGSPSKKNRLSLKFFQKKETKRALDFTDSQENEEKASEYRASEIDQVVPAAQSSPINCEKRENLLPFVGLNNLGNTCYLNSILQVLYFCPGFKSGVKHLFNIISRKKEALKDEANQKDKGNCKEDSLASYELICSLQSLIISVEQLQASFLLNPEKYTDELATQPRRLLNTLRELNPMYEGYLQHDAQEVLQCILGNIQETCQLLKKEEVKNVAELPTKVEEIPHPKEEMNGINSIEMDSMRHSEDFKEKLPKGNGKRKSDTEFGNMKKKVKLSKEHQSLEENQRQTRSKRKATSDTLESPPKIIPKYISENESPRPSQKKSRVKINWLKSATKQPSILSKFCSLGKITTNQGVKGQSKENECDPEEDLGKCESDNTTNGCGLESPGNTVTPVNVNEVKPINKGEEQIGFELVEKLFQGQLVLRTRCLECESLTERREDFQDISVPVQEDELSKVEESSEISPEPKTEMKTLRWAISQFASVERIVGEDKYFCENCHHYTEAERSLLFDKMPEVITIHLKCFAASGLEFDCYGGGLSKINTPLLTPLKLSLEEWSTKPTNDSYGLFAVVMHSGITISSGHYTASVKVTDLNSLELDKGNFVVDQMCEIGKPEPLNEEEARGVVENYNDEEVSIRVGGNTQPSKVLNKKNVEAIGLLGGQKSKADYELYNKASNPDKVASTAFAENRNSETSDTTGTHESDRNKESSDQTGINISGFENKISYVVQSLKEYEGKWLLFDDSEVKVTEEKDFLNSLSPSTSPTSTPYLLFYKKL

## CC1(COc2ccc(N3CCC(Oc4ccc(OC(F)(F)F)cc4)CC3)cc2)Cn2cc([N+](=O)[O-])nc2O1 (stereo not drawn)
[1]
  Potency: inactive
[2]
  Potency: inactive
[3]
  Potency: inactive
[4]
  Potency: inactive

## CCN(CC)Cc1cc(Nc2ccnc3cc(Cl)ccc23)ccc1O
[5]
  Potency: 5.01 µM (active)
[6]
  Potency: 11.2 µM (active)
[1]
  Potency: 10 µM (active)
[7]
  Potency: 14.1 µM (active)
[3]
  Potency: inactive
[8]
  Potency: inactive
[9]
  Potency: 5.62 µM (active)
[10]
  Potency: 11.2 µM (active)
[11]
  Potency: 3.04 µM (active)

## CC(C)OC(=O)CCC/C=C\C[C@@H]1[C@@H](/C=C/[C@@H](O)COc2cccc(C(F)(F)F)c2)[C@H](O)C[C@@H]1O
[1]
  Potency: inactive
[2]
  Potency: inactive
[3]
  Potency: inactive
[10]
  Potency: 14.1 µM (active)

## CC(C)C[C@H](NC(=O)CNC(=O)c1cc(Cl)ccc1Cl)B1OC(=O)C(CC(=O)O)(CC(=O)O)O1
[1]
  Potency: inactive
[7]
  Potency: 1.26 µM (active)
[4]
  Potency: 0.794 µM (active)
[10]
  activity change, negative = inhibition: -97.4%

## Cc1c(N)nc(C(CC(N)=O)NCC(N)C(N)=O)nc1C(=O)NC(C(=O)NC(C)C(O)C(C)C(=O)NC(C(=O)NCCc1nc(-c2nc(C(=O)NCCCN[C@@H](C)c3ccccc3)cs2)cs1)C(C)O)C(O[C@@H]1O[C@@H](CO)[C@@H](O)[C@H](O)[C@@H]1O[C@H]1O[C@H](CO)[C@@H](O)[C@H](OC(N)=O)[C@@H]1O)c1cnc[nH]1 (stereo partly drawn)
[2]
  Potency: inactive
[7]
  Potency: inactive
[3]
  Potency: inactive
[12]
  Potency: 0.0215 µM (active)
[10]
  activity change, negative = inhibition: -97.1%

## Cc1ccc(C(=O)OCc2ccc([C@@H](CN)C(=O)Nc3ccc4cnccc4c3)cc2)c(C)c1
[2]
  Potency: inactive

## CO[C@H](C(=O)[C@@H](O)[C@@H](C)O)C1Cc2cc3cc(O[C@H]4C[C@@H](O[C@H]5C[C@@H](O)[C@H](O)[C@@H](C)O5)[C@@H](O)[C@@H](C)O4)c(C)c(O)c3c(O)c2C(=O)[C@H]1O[C@H]1C[C@@H](O[C@H]2C[C@@H](O[C@H]3C[C@](C)(O)[C@H](O)[C@@H](C)O3)[C@H](O)[C@@H](C)O2)[C@H](O)[C@@H](C)O1 (stereo partly drawn)
[6]
  Potency: 0.833 µM (active)
[1]
  Potency: 3.55 µM (active)
[12]
  Potency: 0.171 µM (active)
[4]
  Potency: inactive
[10]
  activity change, negative = inhibition: -92.7%
[11]
  Potency: 0.152 µM (active)

## CNC(C)C(O)c1ccccc1 (stereo not drawn)
[13]
  Potency: inactive
[14]
  Potency: inactive
[15]
  Potency: inactive
[16]; at 57.5 µM (top of the series)
  activity change, negative = inhibition: 8.05% (inactive)
[16]; measured here: cell count channel max response
  max response: 10.2%
[16]; measured here: lipid channel max response
  max response: 21.8%
[17]
  Potency: inactive
[2]
  Potency: inactive
[7]
  Potency: inactive
[3]
  Potency: inactive
[4]
  Potency: inactive
[10]
  activity change, negative = inhibition: -30.3%
[18]
  Potency: inactive
[19]
  Potency: inactive

## NCCS[As](SCCN)c1ccc(Nc2nc(N)nc(N)n2)cc1
[2]
  Potency: inactive
[7]
  Potency: inactive
[3]
  Potency: inactive
[20]
  Potency: inactive
[4]
  Potency: inactive
[10]
  activity change, negative = inhibition: -25.6%
